About 13,000 (27%) of roughly 48,000 compounds showed an effect of 50% or more. This is one part of the list.
Test system: Wolbachia pipientis
Experiment: Anti-Wolbachia Cell-Based Screen
Assay type: functional
Design: scale not given: in the data most compounds retested in dose-response had high values
Conditions: 5 µM

SMILES | Percent Effect
CCc1nc(C2CCCN(C(=O)c3ccc(OC)cc3)C2)no1 (centres undefined) | 87.64%
Cc1c(C2CCCN(C(=O)Cc3ccccn3)C2)n2c(nc1=O)CCC2.Cl (centres undefined) | -12.52%
O=C(O)C(F)(F)F.O=S(=O)(C1CC1)N1CCC2(CCN(Cc3nccs3)CC2)CC1 | -4.722%
CCCC1SCCN1C(=O)c1ccc(-n2ncc(C#N)c2N)cc1 (centres undefined) | -7.11%
CC(C)C1C(=O)NCCN1C(=O)CCCc1nc(C(C)(C)C)no1 (centres undefined) | -23.49%
Cc1cc(N2CCc3c(ncn3C3CC3)C2)nc(N)n1 | 13.11%
CCC[C@H]1CN(S(=O)(=O)c2ccc(Cl)cc2)C[C@@H]1NC(C)=O | 12.77%
COc1ccc(CNCc2c(C)nn(C)c2N2CCOCC2)cc1 | 6.012%
Cc1cccc(C(=O)NCC2CCS(=O)(=O)C2)n1 (centres undefined) | 20.7%
CCn1cc(CN(C)S(=O)(=O)c2ccc(NC(C)=O)cc2)cn1 | 5.791%
Cc1cc(C)n(C2CCCN(C(=O)c3c(C)noc3C)C2)n1 (centres undefined) | -7.23%
CC(C)(C)NC(=O)C[C@@H]1CCNC[C@@H]1Cc1cc(C(C)(C)C)on1 | -4.858%
CCC(CC)(CNC(=O)c1cccn1Cc1cccnc1)N(C)C | -9.831%
CCCc1cc(=O)[nH]c2nnc(SCC(N)=O)n12 | 23.5%
CNC(=O)Cc1ccc(NC(=O)NCC(C)c2ncc(C)s2)cc1 (centres undefined) | 5.803%
O=S(=O)(Nc1cnn(C2CCOCC2)c1)c1ccc(F)c(F)c1 | -11.58%
O=C(NCC1(O)CCSC1)c1ccn(-c2ccccc2F)n1 (centres undefined) | -10.8%
Cc1ccc(CC(=O)N2Cc3nccn3CC(Cn3cccn3)C2)cc1 (centres undefined) | -9.367%
OCC1COCCN(Cc2cc(C3CCCCC3)no2)C1 (centres undefined) | -1.346%
Cc1nc(C)n(C2CCCN(C(=O)CCOc3cccc(F)c3)C2)n1 (centres undefined) | 103.4%
c1cc(C2CCCN2CC2CC2)n[nH]1 (centres undefined) | 189.2%
CN1CCOC(CNCc2coc(-c3ccccc3)n2)C1 (centres undefined) | -3.46%

SMILES | Percent Effect
O=C(CC1COCCN1)NCCc1nc(Cc2ccccc2)no1 (centres undefined) | 18.61%
CN[C@@H](CO)C(=O)NCc1cc2n(n1)CCCN(C1CCCCC1)C2 | 120.8%
Cc1ccc(CN2CCc3onc(C(=O)NCCN(C)C)c3C2)o1.O=C(O)C(F)(F)F.O=C(O)C(F)(F)F | 74.07%
COCCN1CCC2(CCC(=O)N2Cc2csc(C)n2)CC1.O=C(O)C(F)(F)F.O=C(O)C(F)(F)F | 99.3%
CC(=O)NCC(=O)N1CCC2(COCc3c(C)nc(N(C)C)nc32)C1 (centres undefined) | 108.4%
CSc1cccc(CN2CCC(CCC(=O)NC3CC3)CC2)c1 | 0.2093%
COCC1CN(S(=O)(=O)c2ccccc2)Cc2ncnn2C1 (centres undefined) | 2.623%
Cc1nc2c(c(=O)[nH]1)CCN(C(=O)c1cccc3nccnc13)C2 | 104.9%
Cc1cc(C)n(C2CN(C(=O)Cn3c(C)cc(=O)c4ccccc43)C2)n1 | 17.29%
O=C1CCCN1Cc1nnn2c1CN(c1ncccn1)CCC2 | -7.828%
CCCn1cc(C(=O)N2CCCC(Cc3nccs3)C2)cn1 (centres undefined) | 95.18%
O=C(c1ccnnc1)N1CCC2(CCN(c3ccsc3)C2=O)C1 (centres undefined) | 3.217%
Cn1cc(CNC2CC3(CCN(CC4CC4)CC3)c3ccccc32)cn1.O=C(O)C(F)(F)F.O=C(O)C(F)(F)F.O=C(O)C(F)(F)F (centres undefined) | -14.88%
O=C(N1CCCO1)[C@@]12CCO[C@@H]1CCN(C1CCCCC1)C2.O=C(O)C(F)(F)F | 6.239%
CC(C)Nc1n[nH]c2nc(C3CCN(C(=O)c4ccccn4)C3)ccc12 (centres undefined) | 75.7%
Cc1nc(C)n(C2CCCN(C(=O)CCCn3ccnc3)C2)n1 (centres undefined) | -10.35%
COc1ccc(C(=O)O)cc1-c1cccc2c1CCNC2 | 99.52%
CN1CC(Nc2nc3c(cnn3C(C)(C)C)c(=O)[nH]2)CCC1=O (centres undefined) | 10.78%
O=C(c1csc(-c2nnc[nH]2)n1)N1CCCCC1Cn1cccn1 (centres undefined) | 114.8%
CN(C)C(=O)c1cccc(CCNS(=O)(=O)c2ccccc2)c1 | 19.97%
Cn1cccc1C(=O)N1C[C@H]2CN(CCN3CCCC3)C(=O)[C@H]2C1 | -3.388%
O=C1Nc2ccccc2/C1=C1\CCCCN1 | 114.3%

SMILES | Percent Effect
CC(C)c1ccc(CC2(C)Cc3cc(CC(=O)O)ccc3O2)cc1 (centres undefined) | 103.5%
CC(CNCC1(S(C)(=O)=O)CCOCC1)c1ccc(F)cc1 (centres undefined) | 6.37%
CN(C)C(=O)C1CN(Cc2ccc(C#N)cc2)c2ccccc2O1 (centres undefined) | -2.727%
Cc1n[nH]cc1CNCC(c1cccc(F)c1)N(C)C (centres undefined) | -5.12%
COCC(=O)N1CCCCC1c1nc(N(C)C)ncc1-c1cc(C)no1 (centres undefined) | 90.99%
CC(C)c1cc(C(=O)N2CCN(Cc3ccsc3)CC2)n[nH]1 | 8.435%
Cc1nccn1Cc1nnc(C2CCCN(Cc3cccnc3)C2)n1C (centres undefined) | -3.702%
Cn1ccnc1CN1CCCN(C(=O)c2ccc3ccccc3c2)CC1 | 100.6%
Cc1nncn1CCNC(=O)C1SCCc2sccc21 (centres undefined) | 0.3971%
CCCc1nc(N2CCN(CC)CC2)c2c(n1)c(C)nn2CC | -11.71%
Cn1cc(C2CC3(CCN(C(=O)c4ccsc4)CC3)NC2=O)cn1 (centres undefined) | -8.602%
CCN(CCn1cccn1)Cc1nc(-c2cccc(C)c2)oc1C | -6.378%
COC(=O)c1ccccc1C(=O)N(CCN(C)C)Cc1sccc1C | -10.61%
CC[C@@]1(O)CCN(C(=O)c2ccc(-c3ccco3)cc2)C[C@H]1O | -5.125%
Cc1csc(CCNC(=O)C2CCOC2)n1 (centres undefined) | 0.3325%
CCN1CCN(C(=O)CCC2CCN(C(=O)CCSC)CC2)CC1 | 1.019%
Cc1ccsc1CN(CCN(C)C)Cc1ccccn1 | 2.739%
CCOCc1nc2c(c(NCc3cc(C)on3)n1)CCN(C(C)=O)CC2 | -0.7778%
CC(NC(=O)CSCC#N)c1cccc(NC(=O)c2ccccc2)c1 (centres undefined) | 1.227%
CCn1cc2c(n1)C(COCC1CC1)CN(C(=O)c1ccsc1)C2 (centres undefined) | 2.501%

Source: ChEMBL document CHEMBL3988442, “University of Dundee, Small-Polar-MMV Screening Library” (2021)
